PubChem BioAssay (NCATS)
Values joined by “and” are separate entries in the source; they are usually repeats but may differ in a detail not shown here. Equal entries are not always repeated. Results filed as inconclusive are left out. Active and inactive are the calls of the source. Calls follow the shape of the dose curve; as a rule, active = well fitted curve in the direction sought with a large enough effect; inconclusive = small, poorly fitted or top-dose-only effect, or another doubt; inactive = no such curve, though single readings can be large; an effect the other way counts as inactive or inconclusive. Peptide text beside a SMILES is read from it. * marks the point of attachment. PhAc = O=C(Cc1ccccc1)*

Tests used:
[1] = target: Cellular tumor antigen p53 (Homo sapiens) (UniProt P04637); assay: Primary qHTS for small molecule compounds that upregulate eGFP-tagged delta133p53alpha (in N-terminal) cells. (AID 2060322); conditions: NCI-H358 eGFP-delta133p53alpha fluorescence, 24 h; activation: active compounds read high; also: nearly all actives have a fitted effect of over 75% in size; also: potency is read from the fitted curve at half-maximal effect;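 as to activation: cells pre-induced with doxycycline then dosed without doxycycline; 0% = DMSO vehicle and 100% = reference activator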
Sequence of Cellular tumor antigen p53 (Homo sapiens) (P04637 whole entry, looked up): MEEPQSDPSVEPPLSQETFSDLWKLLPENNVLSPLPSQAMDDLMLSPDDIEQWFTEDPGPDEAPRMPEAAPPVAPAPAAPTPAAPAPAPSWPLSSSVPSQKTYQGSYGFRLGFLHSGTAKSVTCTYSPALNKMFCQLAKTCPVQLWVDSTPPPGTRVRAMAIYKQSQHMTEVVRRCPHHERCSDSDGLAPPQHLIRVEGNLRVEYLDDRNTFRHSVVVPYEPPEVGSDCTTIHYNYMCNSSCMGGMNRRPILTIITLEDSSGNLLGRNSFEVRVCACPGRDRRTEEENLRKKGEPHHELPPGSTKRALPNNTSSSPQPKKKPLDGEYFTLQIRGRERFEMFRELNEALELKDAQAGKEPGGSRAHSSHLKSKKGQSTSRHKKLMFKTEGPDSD
In short: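 NCI-H358 cells pre-induced 24 h with 10 ng/ml doxycycline for eGFP-delta133p53alpha, plated dox-free and exposed 24 h at 37C to titrated compounds. Fixed, Hoechst-stained; gated GFP peak intensity by laser scanning cytometry, normalized to DMSO (0%) and 57.5 uM 5-azacytidine (100%).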

[2] = target: Aldehyde dehydrogenase, mitochondrial (Homo sapiens) (UniProt P05091); assay: qHTS for Inhibitors of the Aldehyde Dehydrogenase Family (ALDH2) Primary screen (AID 2061308); conditions: ALDH2 enzyme inhibition qHTS, 1536-well; series mostly up to 56 µM;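 also: plate controls were vehicle for no effect and reference inhibitor for full effect; nearly all actives have a fitted effect of over 55% in size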
[3] = target: Retinaldehyde dehydrogenase 3 (Homo sapiens) (UniProt P47895); assay: qHTS for Inhibitors of the Aldehyde Dehydrogenase Family (ALDH1A3) Validation screen (AID 2061312); conditions: ALDH1A3 enzyme inhibition qHTS validation, fluorescence; series mostly up to 84.7 µM; also: % is scaled to controls: 0 for no effect and ±100 for the full control effect; nearly all actives have a fitted effect of over 45% in size
[4] = target: Retinaldehyde dehydrogenase 3 (Homo sapiens) (UniProt P47895); assay: qHTS for Inhibitors of the Aldehyde Dehydrogenase Family (ALDH1A3) Primary screen (AID 2061315); conditions: ALDH inhibition qHTS; series mostly up to 56 µM;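 also: plate controls were DMSO vehicle for no effect and reference inhibitor for full effect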

CC1(C)Oc2ncnc(N)c2N=C1c1ccc(C23CCC(CC(=O)O)(CC2)CC3)cc1
inactive: activation [1] -11.9% | Potency [2] | Potency [3] | Potency [4]

COC(=O)c1sccc1S(=O)(=O)Nc1ccc(Nc2ccccc2)cc1OC
inactive: activation [1] -5.73% | Potency [2] | Potency [3] | Potency [4]

CCOC(=O)COc1ccc2c(c1)C[C@@H](NC[C@H](O)c1cccc(Cl)c1)CC2
inactive: activation [1] 11.9% | Potency [2] | Potency [3] | Potency [4]

O=C(Nc1ccc(C(F)(F)F)cn1)N1CCN(c2ncccc2C(F)(F)F)CC1
inactive: activation [1] -3.34% | Potency [2] | Potency [3] | Potency [4]

CNc1nc(NCc2ccc(NS(C)(=O)=O)cc2Cl)cc(-c2ccccn2)n1
inactive: activation [1] 7.64% | Potency [2] | Potency [3] | Potency [4]

CN(C)CCc1c[nH]c2ccc(C[C@H]3COC(=O)N3)cc12
inactive: activation [1] -0.837% and -21.4% and -11.5% | Potency [2] | Potency [3] | Potency [4]

O=C(O)C1CN(Cc2ccc(-c3nc4cc(Cc5ccccc5F)ccc4s3)c(F)c2)C1
inactive: activation [1] -12.4% | activity change, negative = inhibition [2] -1.77% [at 11.2 µM] | activity change, negative = inhibition [3] -10% [at 20.1 µM] | activity change, negative = inhibition [4] -4.23% [at 11.2 µM]

Cn1ncnc1COc1nn2c(-c3cc(F)ccc3F)nnc2cc1C(C)(C)C
inactive: activation [1] -11.9% | Potency [2] | Potency [3] | Potency [4]

COC1CCN(c2cccc(-c3cc(NC(C)=O)nc(-n4nc(C)cc4C)n3)n2)CC1
inactive: activation [1] -8.59% | Potency [2] | Potency [3] | Potency [4]

C#CCN(Cc1cc2c(=O)[nH]c(C)nc2cc1Br)c1ccc(C(=O)NCc2cccnc2)cc1
inactive: activation [1] -5.73% | Potency [2] | Potency [3] | Potency [4]

Oc1ccc([C@H]2COc3cc(O)ccc3C2)cc1
inactive: activation [1] -10.5% | Potency [2] | Potency [3] | Potency [4]

COc1ccc(C#Cc2ccc(C(=O)N3CCC[C@@H](CO)C3)cc2)cc1
inactive: activation [1] -13.8% | Potency [2] | Potency [3] | Potency [4]

CC1(C)CC=C(C#Cc2ccccc2)c2cc(/C=C/c3ccc(C(=O)O)cc3)ccc21
inactive: activation [1] -5.73% | Potency [2] | Potency [3] | Potency [4]

O=C(O)[C@H](Cc1ccccc1)Oc1ccc(-c2ccccc2)cc1
inactive: activation [1] -3.34% | Potency [2] | Potency [3] | Potency [4]

CS(=O)(=O)c1ccc([C@@H](O)[C@@H](CF)NC(=O)C(Cl)Cl)cc1
inactive: activation [1] -2.82% and -2.86% | Potency [2] | Potency [3] | Potency [4]

CNC(=O)COC(=O)N1CCC(CCc2ccc(Cl)cc2)CC1
inactive: activation [1] -1.91% | Potency [2] | Potency [3] | Potency [4]

O=C(Nc1ccc(-n2nc(C(F)(F)F)cc2C(F)(F)F)cc1)c1ccncc1F
inactive: activation [1] -5.25% | Potency [2] | Potency [3] | Potency [4]

CC(C)(O)c1ccc2c(c1)ncn2-c1cccc(-c2ccccc2C#N)c1
inactive: activation [1] -12.4% | Potency [2] | Potency [3] | Potency [4]

CCn1c2ccccc2c2cc(CNC)ccc21
inactive: activation [1] 12.4% | Potency [2] | Potency [3] | Potency [4]

CCNC(=O)[C@H]1O[C@H](n2cnc3c(NCC(c4ccccc4)c4ccccc4)nc(C(=O)NCCNC(=O)NC4CCN(c5ccccn5)CC4)nc32)[C@H](O)[C@@H]1O
inactive: activation [1] -9.55% | Potency [2] | Potency [3] | Potency [4]

Cc1c(C(=O)NCc2cccnc2)nn(-c2ccc(Cl)cc2Cl)c1-c1ccc(Cl)cc1
inactive: activation [1] 21% | Potency [2] | Potency [3] | Potency [4]

C[C@@H](NC(=O)c1cc(C(=O)N[C@@H](Cc2ccccc2)[C@H](O)CNC2CC2)cc(N(C)S(C)(=O)=O)c1)c1ccccc1
inactive: activation [1] -12.4% | Potency [2] | Potency [3] | Potency [4]

O=C(Nc1ccc(F)cc1)N1CCc2ccccc2C1c1ccc(C(F)(F)F)cc1 (configuration not stated)
inactive: activation [1] 13.4% | Potency [2] | Potency [3] | Potency [4]

COc1cc(Nc2nc3c(s2)CCCC3c2ccc(F)cc2)ccc1-n1cnc(C)c1 (configuration not stated)
inactive: activation [1] -13.4% | Potency [2] | Potency [3] | Potency [4]

CC(C)(C#N)c1ccc(N2C(=O)OCc3cnc4ccc(-c5cnc6ccccc6c5)cc4c32)cc1
inactive: activation [1] -3.82% | Potency [2] | Potency [3] | Potency [4]

COc1ccc([C@H]2CNC(=O)C2)cc1OC1CCCC1
inactive: activation [1] -26.3% | Potency [2] | Potency [3] | Potency [4]

COc1ccc(Cl)cc1[C@@]1(F)C(=O)Nc2cc(C(F)(F)F)ccc21
inactive: activation [1] 24.8% | Potency [2] | Potency [3] | Potency [4]

CCOC(=O)CNC(=O)[C@@H]1CCCN1C(=O)Cc1ccccc1 (PhAc-Pro-Gly-OEt)
inactive: activation [1] 13.8% | Potency [2] | Potency [3] | Potency [4]

COc1cc(N)c(Cl)cc1C(=O)NC[C@@H]1CCN2CCC[C@@H]12
inactive: activation [1] -3.34% | Potency [2] | Potency [3] | Potency [4]

O=C(Nc1nc2ccccc2n1CCc1ccccc1)c1ccccc1
inactive: activation [1] 6.68% | Potency [2] | Potency [3] | Potency [4]

CN(C)c1nc(NC2CCC(NCCc3ccc(Br)cc3OC(F)(F)F)CC2)nc2ccccc12 (configuration not stated)
inactive: Potency [2] | Potency [3] | Potency [4]
active: Potency [1] 13.5 µM

CNc1ccc([N+](=O)[O-])cc1-n1cnc(-c2ccc(C(F)(F)F)cc2)c1
inactive: activation [1] 5.25% | Potency [2] | Potency [3] | Potency [4]

O=C(NCCCn1ccnc1)c1cc(-c2ccco2)on1
inactive: activation [1] -9.07% | Potency [2] | Potency [3] | Potency [4]

CC1=C(/C=C/C(C)=C\C=C\C(C)=C/C(=O)O)C(C)(C)CCC1
inactive: activation [1] 11.5% | Potency [2] | Potency [3] | Potency [4]

Cc1ccc(N2CCN(CCC3NC(=O)c4ccccc43)CC2)cc1C (configuration not stated)
inactive: activation [1] -7.16% | Potency [2] | Potency [3] | Potency [4]

O=c1[nH]c2ccccc2n1CCN1CCN(c2cccc(C(F)(F)F)c2)CC1
inactive: activation [1] -3.34% | Potency [2] | Potency [3] | Potency [4]

COc1cccc(-n2nc(C(=O)O)cc2-c2ccc(C3CCCCC3)c(Cl)c2)c1
inactive: activation [1] 1.43% | Potency [2] | Potency [3] | Potency [4]

NC(=O)c1ccc(F)c2c1C[C@@H](N(C1CCC1)C1CCC1)CO2
inactive: activation [1] -11.5% | Potency [2] | Potency [3] | Potency [4]

CN1CCC(c2c[nH]c3ccc(NC(=O)c4ccc(F)cc4)cc23)CC1
inactive: activation [1] -11% | Potency [2] | Potency [3] | Potency [4]

CNC(=O)O[C@H]1COc2ccc(N3CCN(C4COC4)CC3)cc2[C@@H]1NC(=O)c1ccc(F)cc1
inactive: activation [1] -1.43% | Potency [2] | Potency [3] | Potency [4]

CNC(=O)[C@@H](c1ccccc1)N1CCc2cc(OC)c(OC)cc2[C@@H]1CCc1ccc(C(F)(F)F)cc1
inactive: activation [1] -3.34% | Potency [2] | Potency [3] | Potency [4]

COc1ccc2cc(-c3cc(-c4cc(Cl)cc(Cl)c4)nn3C(C)c3ccc(C(=O)NCCC(=O)O)cc3)ccc2c1 (configuration not stated)
inactive: activation [1] 29.1% | Potency [2] | Potency [3] | Potency [4]

Cc1ccc(CCCO)c(NCc2ccc3nc(NCCCN4CCOCC4)n(Cc4nc(C)ccc4O)c3c2)c1
inactive: activation [1] 14.3% | Potency [2] | Potency [3] | Potency [4]

CC(C)C[C@@H](C(=O)N[C@@H](Cc1ccc(OCc2ccccc2)cc1)C(=O)NC(C)(C)C)N(C)Cc1ccc(C(C)(C)C)cc1
inactive: activation [1] -1.91% | Potency [2] | Potency [3] | Potency [4]

CC(=O)NCC(=O)N1C2CCC1c1cc(Nc3ncc(C(F)(F)F)c(NC4CCC4)n3)ccc12 (configuration not stated)
active: Potency [1] 3.79 µM
inactive: Potency [2] | Potency [3] | Potency [4]

N#CC(c1ccnc(OCc2ccc(CN3CCOCC3)cc2)n1)c1nc2ccccc2s1 (configuration not stated)
inactive: activation [1] 0.477% | Potency [2] | Potency [3] | Potency [4]

CC(C)Nc1nc(Nc2ccccc2)nc(-c2ccccc2)n1
inactive: activation [1] 2.39% | Potency [2] | Potency [3] | Potency [4]

Cc1cc(C(=O)Nc2cccc(C(=O)Nc3cccc(C(F)(F)F)c3)c2)on1
inactive: activation [1] -7.16% | Potency [2] | Potency [3] | Potency [4]

Cc1cc(C(=O)N2CCCCc3ccccc32)ccc1CNC(=O)N1CCC[C@H]1C(=O)N(C)C
inactive: activation [1] 4.3% | Potency [2] | Potency [3] | Potency [4]

OC1(c2ccc(Cl)c(C(F)(F)F)c2)CCN(CCCC(c2ccc(F)cc2)c2ccc(F)cc2)CC1
inactive: activation [1] 13% | Potency [2] | Potency [3] | Potency [4]

Cc1ccc(-c2c(-c3nn(C)c4ncnc(N5CCC(N6CCCCC6)C5)c34)cnn2C)cc1 (configuration not stated)
inactive: activation [1] 2.39% | Potency [2] | Potency [3] | Potency [4]

COc1cc(Br)c(Nc2nc(-c3c(C)nc4ncccn34)cs2)c(Br)c1
inactive: activation [1] 14.8% | Potency [2] | Potency [3] | Potency [4]

O=C(Nc1ccc(S(=O)(=O)Nc2ccccc2Cl)c(Cl)c1)c1ccccn1
inactive: activation [1] 15.8% | Potency [2] | Potency [3] | Potency [4]

O=C(NCC1CCN(Cc2cccc(Cl)c2)CC1)[C@@H]1CCCN(c2ncnc3c2nc2n3CCCC2)C1
inactive: activation [1] 0% | Potency [2] | Potency [3] | Potency [4]

CN(C1CCc2c(c3ccccc3n2CC(=O)O)C1)S(=O)(=O)c1ccc(F)cc1 (configuration not stated)
inactive: activation [1] -3.55% and 0% and -0.955% | Potency [2] | Potency [3] | Potency [4]

O=C1C(Cc2ccc(O)cc2)N2C(=O)CCN(C(=O)NCc3ccccc3)C2CN1Cc1cccc2ccccc12 (configuration not stated)
inactive: activation [1] 19.6% | Potency [2] | Potency [3] | Potency [4]

NCc1c[nH]c(=S)n1[C@@H]1CCc2c(F)cc(F)cc2C1
inactive: activation [1] 0% | Potency [2] | Potency [3] | Potency [4]

CN(C)C(=O)NC1CCC(CCN2CCN(c3cccc(Cl)c3Cl)CC2)CC1 (configuration not stated)
inactive: activation [1] -1.91% | activity change, negative = inhibition [2] 8.14% [at 11.2 µM] | activity change, negative = inhibition [3] 7.05% [at 20.1 µM] | activity change, negative = inhibition [4] -11.6% [at 11.2 µM]
